# Laboratory results reported in PubChem BioAssay (NCATS).
# Inconclusive results are not listed. A number with no mark means an inactive call. Calls follow the shape of the full dose curve.
# Test: Cell Viability - BJ (AID 421);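 also: cells exposed to compound for 40 hours at 37 °C before readout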
# Details: BJ fibroblast viability, qHTS
# Summary of the method: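 Cytotoxicity as drop in intracellular ATP (CellTiter-Glo, 20 min RT) after 40 hr compound exposure of BJ fibroblasts at 37 °C. Titrations scaled between DMSO and 100 uM tamoxifen, Hill-fitted for AC50.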
# Potency is read from the fitted curve at half-maximal effect.
row,SMILES,Potency
1,Oc1c(Cl)ccc(Cl)c1Cl,> 92 µM
2,CCCCCO,> 92 µM
3,CCCCCCC(=O)O,> 92 µM
4,CCCCCCCCC/C=C/CC1CC(=O)OC1=O (configuration not stated),> 92 µM
5,c1ccc(Nc2ccccc2)cc1,> 92 µM
6,O=[N+]([O-])c1ccc(Cl)cc1Cl,> 92 µM
7,CCc1ccccc1,> 92 µM
8,FC(F)(F)c1cccc(Cl)c1,> 92 µM
9,FB(F)F,> 92 µM
10,C=C(C)C(=O)OC,> 92 µM
11,O=C(O)CN(CC(=O)O)CC(=O)O,> 92 µM
12,CC=O,> 92 µM
13,Cc1ccc(Cl)cc1,> 92 µM
14,C=Cc1ccc(C=C)cc1,> 92 µM
15,CC(O)CC(C)O (configuration not stated),> 92 µM
16,O=C(Cl)c1c(Cl)cccc1Cl,> 92 µM
17,O=C(O)c1cccc([N+](=O)[O-])c1,> 92 µM
18,Clc1cc(Cl)cc(Cl)c1,> 92 µM
19,NC(N)=S,> 92 µM
20,CC(C)(O)CCC(C)(C)O,> 92 µM
21,OC(CCl)CCl,> 92 µM
22,CCC(O)C(C)(C)C (configuration not stated),> 92 µM
23,CNC(=O)c1ccccc1,> 92 µM
24,CCNc1ccccc1,> 92 µM
25,c1ccsc1,> 92 µM
26,O=C(Cl)c1ccccc1[N+](=O)[O-],> 92 µM
27,Cc1ccc2cccnc2c1,> 92 µM
